Measured values taken from article PMC7826789 (International Journal of Molecular Sciences, 2021).

Legend:
Settings in all cases: Compound Concentration (nM):1000
[1] = tested on: BRSK2
[2] = tested on: BTK
[3] = tested on: BUB1
[4] = tested on: T1, CAMK1B
T1 construct: gene PNCK

[5] = tested on: CAMK1D
[6] = tested on: CAMK1G
[7] = tested on: CAMK1
[8] = tested on: CAMK2A
[9] = tested on: CAMK2B
[10] = tested on: CAMK2D
[11] = tested on: CAMK2G
[12] = tested on: CAMK4
[13] = tested on: CAMKK1
[14] = tested on: CAMKK2
[15] = tested on: CASK
[16] = tested on: T2, CDC2L1
T2 construct: gene CDK11B

[17] = tested on: CDC2L2
[18] = tested on: T3, CDC2L5
T3 construct: gene CDK13

[19] = tested on: T4, CDK11
T4 construct: gene CDK19

[20] = tested on: CDK2
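Also: KINOMEscan scanMAX binding as percent activity remaining versus control; lower means stronger binding.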

Row | Compound | Percent Control [1] [%] | Percent Control [2] [%] | Percent Control [3] [%] | Percent Control [4] [%] | Percent Control [5] [%] | Percent Control [6] [%] | Percent Control [7] [%] | Percent Control [8] [%] | Percent Control [9] [%] | Percent Control [10] [%] | Percent Control [11] [%] | Percent Control [12] [%] | Percent Control [13] [%] | Percent Control [14] [%] | Percent Control [15] [%] | Percent Control [16] [%] | Percent Control [17] [%] | Percent Control [18] [%] | Percent Control [19] [%] | Percent Control [20] [%]
1 | COc1cccc(-n2ncc3c(N/N=C/c4ccncc4)ncnc32)c1 [GW784752X] | 61 | 100 | 77 | 99 | 100 | 100 | 99 | 89 | 82 | 100 | 100 | 100 | 100 | 100 | 68 | 100 | 97 | 83 | 100 | 72
2 | C[C@@H](Oc1cc(-n2cnc3ccc(OC4CCN(C)CC4)cc32)sc1C(N)=O)c1ccccc1Cl [GSK579289A] | 56 | 92 | 88 | 100 | 61 | 81 | 55 | 74 | 80 | 52 | 69 | 100 | 85 | 67 | 11 | 97 | 94 | 79 | 100 | 74
3 | CC1=C(C(=O)Nc2ccc3[nH]ncc3c2)C(c2ccc(Cl)c(Cl)c2)CC(=O)N1 (stereo not shown) [GSK299115A] | 98 | 26 | 73 | 81 | 90 | 100 | 87 | 80 | 88 | 96 | 95 | 100 | 95 | 85 | 96 | 100 | 96 | 77 | 91 | 100
4 | O=C1Nc2ccc(C(=O)c3ccco3)cc2C1=Cc1cc(Cl)c(O)c(Cl)c1 [GW406108X] | 100 | 87 | 50 | 100 | 81 | 77 | 63 | 25 | 44 | 55 | 77 | 100 | 43 | 31 | 87 | 100 | 98 | 99 | 100 | 100
5 | COc1ccc2[nH]c3c4[nH]c5ccc(OC)cc5c4c4c(c3c2c1)C(=O)NC4=O [GW296115X] | 6.2 | 74 | 29 | 78 | 64 | 76 | 80 | 70 | 100 | 64 | 80 | 98 | 78 | 74 | 100 | 90 | 91 | 100 | 100 | 93
6 | NS(=O)(=O)c1ccc(Nc2ncc(-c3ccccc3)o2)cc1 [GW572399X] | 100 | 96 | 80 | 100 | 100 | 100 | 78 | 94 | 100 | 100 | 100 | 100 | 100 | 100 | 94 | 100 | 100 | 26 | 100 | 100
7 | CC(C)COC(=O)c1ccc2c(c1)/C(=C/Nc1ccc(S(N)(=O)=O)cc1)C(=O)N2 [GW416981X] | 88 | 100 | 9.8 | 92 | 100 | 100 | 100 | 29 | 71 | 72 | 100 | 100 | 97 | 100 | 95 | 100 | 100 | 65 | 100 | 15
8 | CN(C)CCNC(=O)Nc1ccc(N(C)c2ccnc(Nc3ccc(CS(C)(=O)=O)cc3)n2)cc1.Cl [GW830900A] | 96 | 74 | 55 | 93 | 91 | 100 | 100 | 92 | 84 | 93 | 100 | 100 | 99 | 93 | 91 | 100 | 89 | 100 | 100 | 98
9 | CN1CCN(C(=O)c2ccc(NC(=O)Nc3ccc(N(C)c4ccnc(Nc5ccc(CS(C)(=O)=O)cc5)n4)cc3)cc2)CC1.Cl [GW830263A] | 100 | 50 | 46 | 85 | 98 | 88 | 100 | 86 | 86 | 69 | 100 | 100 | 28 | 100 | 85 | 67 | 51 | 13 | 100 | 87
10 | Cl.O=S1CCN(Cc2ccc(-c3ccc4ncnc(Nc5ccc(OCc6ccccc6)c(F)c5)c4c3)o2)CC1 [GW576924A] | 85 | 100 | 100 | 100 | 100 | 100 | 100 | 100 | 100 | 100 | 100 | 100 | 100 | 100 | 100 | 100 | 100 | 100 | 100 | 100
11 | Cl.c1ccc(Cc2nc3ccc(Nc4ncnc5ccccc45)cc3[nH]2)cc1 [GR269666A] | 91 | 100 | 100 | 89 | 100 | 100 | 90 | 93 | 99 | 100 | 100 | 100 | 100 | 100 | 100 | 100 | 100 | 100 | 100 | 100
